PubChem BioAssay
A number with no mark means an inactive call. The source made the active and inactive calls. Unless noted, how the calls were made is not given here.

Target: Dihydroorotate dehydrogenase (quinone), mitochondrial (Plasmodium falciparum (isolate 3D7)) (UniProt Q08210)
Assay: PfDHODH enzyme inhibitors, primary screen, biochemical, C-terminal His tag, absorbance 600 nm (AID 1175);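 further: recombinant parasite enzyme with a five histidine tag at its C terminus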
Settings: DCIP absorbance 600 nm, higher = more signal, called active from +8 up or from −8 down
Further: test concentration not given here.

Chain of Dihydroorotate dehydrogenase (quinone), mitochondrial (Plasmodium falciparum (isolate 3D7)) (Q08210 whole entry, looked up): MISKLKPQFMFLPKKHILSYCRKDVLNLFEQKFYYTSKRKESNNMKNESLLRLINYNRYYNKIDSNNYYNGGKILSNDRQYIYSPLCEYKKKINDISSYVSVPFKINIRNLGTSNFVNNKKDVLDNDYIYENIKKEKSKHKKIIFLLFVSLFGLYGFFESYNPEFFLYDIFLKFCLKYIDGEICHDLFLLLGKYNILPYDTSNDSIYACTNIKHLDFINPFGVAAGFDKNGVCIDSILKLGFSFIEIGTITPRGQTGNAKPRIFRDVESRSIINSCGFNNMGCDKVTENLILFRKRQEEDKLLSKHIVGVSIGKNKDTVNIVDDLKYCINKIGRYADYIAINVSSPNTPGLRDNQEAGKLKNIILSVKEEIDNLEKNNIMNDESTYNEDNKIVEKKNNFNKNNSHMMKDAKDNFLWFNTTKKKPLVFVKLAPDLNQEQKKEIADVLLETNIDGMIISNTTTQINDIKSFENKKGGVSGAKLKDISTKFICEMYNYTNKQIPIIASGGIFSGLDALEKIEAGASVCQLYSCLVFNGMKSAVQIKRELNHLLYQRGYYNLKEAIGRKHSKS

Row | Compound | composite z-score
1 | CCC[C@@H]1C[C@@]1(CCC)[C@@H](NC(=O)OCc1ccccc1)c1ccc(-c2ccccc2)cc1 | -0.251
2 | COCCOC(=O)N1C(=O)[C@@]2(c3cc(C#CC4=CCCCC4)ccc31)[C@H](c1ccc(OCCO)cc1)N1[C@H](c3ccccc3)[C@H](c3ccccc3)OC(=O)[C@H]1[C@@H]2C(=O)NC[C@H](O)c1ccccc1 | 0.184
3 | C=C(CCCC)/C(=C/C[C@@H](OC(=O)c1ccncc1)c1ccccc1OCCO)c1cnc2ccccc2c1 | -3.38
4 | CC1CC/C=C\[C@H]2OC34C=CCN(C(C)C)C(=O)[C@H]3N(CCCCCCO)C(=O)[C@@H]4C2C(=O)O1 (stereo not given in full) | -0.36
5 | O=C1C2C=CC(C(O)c3ccc(Br)cc3)N(Nc3ccccc3F)C2C(=O)N1c1ccccc1 (stereo not given) | 0.356
6 | COC(=O)[C@@]1(Cc2ccc(OC)cc2)[C@H]2c3cc(C(=O)N4CCCC4)n(Cc4cccc5ccccc45)c3C[C@H]2CN1C(=O)c1ccccc1 | 0.237
7 | CCOC(=O)C1CCCCN1 (stereo not given) | -0.254
8 | COc1ccc([Si](C)(C)[C@H]2[C@H](CCn3cc([C@H](O)c4ccccc4)nn3)O[C@@]3(C(=O)N(Cc4ccc(N5C(=O)c6cccc7cccc5c67)cc4)c4ccccc43)[C@@H]2C)cc1 | 0.468
9 | [N-]=[N+]=NCc1ccccc1C[C@@]1(C(=O)N2CCOCC2)N=C(c2ccc(OCCCO)cc2)O[C@@H]1c1ccccc1 | 0.192
10 | COC(=O)C(CC#Cc1ccc2c(c1)[C@]1(C(=O)N2)[C@H](C(=O)N2CCN(c3ncccn3)CC2)[C@H]2C(=O)O[C@H](c3ccccc3)[C@H](c3ccccc3)N2[C@@H]1c1ccc(OCCO)cc1)C(=O)OC | -8.4 (active)
11 | [N-]=[N+]=Nc1ccccc1[C@@H]1OC(c2ccc(OCCCO)cc2)=N[C@]1(Cc1ccccc1)C(=O)NCC(O)CO (stereo not given in full) | 0.255
12 | CCCC[C@@H]1C[C@H]1[C@@H](NC(=O)c1cccs1)c1ccc(C(F)(F)F)cc1 | 0.322
13 | COC(=O)[C@@]1(Cc2ccc(OC)cc2)[C@H]2c3cc(C(=O)N(C)C)n(CCO)c3C[C@H]2CN1C(=O)c1ccccc1 | -0.462
14 | CCOC(=O)C[C@H]1[C@H](OC(=O)Cc2ccc3c(c2)OCO3)[C@@H](NC(=O)CC(C)C)c2cc(OCCCO)ccc2N1C(=O)Cc1ccc(OC)cc1 | -1.26
15 | O=C1NC(=O)C2C1C=CC(C(O)c1ccco1)N2Nc1ccccn1 (stereo not given) | 0.257

Tested on: not listed separately
Assay: P. aeruginosa biofilm formation inhibitors, primary screen, strain PAO1, LB-PBS medium, absorbance 600 nm (AID 1176)
Settings: P. aeruginosa PAO1 growth/biofilm, A600, 12 h; higher = more signal

Row | Compound | z-score
16 | O=C1OCCC=C[C@H]2OC34C=CCN(Cn5nnc6ccccc65)C(=O)[C@H]3N(CCCCCCO)C(=O)[C@@H]4C12 (stereo not given in full) | 0.205
17 | O=C1C[C@@](C(=O)NCCN2CCOCC2)(c2ccc([N+](=O)[O-])cc2)[C@@H](c2ccc(CO)cc2I)N1C1CCCCC1 | -0.261
18 | NC(=O)N1C(=O)C2C(C1=O)C1C=C(CCCO)C2C(c2cccs2)N1Cc1cccc(OC(F)(F)F)c1 (stereo not given) | -0.223
19 | C=C(/C(=C/C[C@H](OC(C)=O)c1ccccc1OCCO)c1cc(C(=O)OC)ccc1OC)C(C)C | -0.529
20 | CCCC[C@@H](O)C1=C(COc2ccccc2)C[C@H]2C(=O)N(C)C(=O)[C@H]2[C@H]1CO | 0.613
21 | O=C1NC(=O)C2C1C=CC(C(O)c1cccc3ccccc13)N2Nc1ccc(Cl)cc1Cl (stereo not given) | 0.875
22 | COc1ccc(-c2cc3c(c(CCc4ccccc4)n2)[Si](C(C)C)(C(C)C)OC3)cn1 | -1.29
23 | COC(=O)[C@@]1(Cc2ccc(F)cc2)[C@H]2c3cc(C(=O)N4CCCC4)n(CCc4ccc(O)c(O)c4)c3C[C@H]2CN1C(=O)c1ccccc1 | 1.78
24 | CC1=C[C@@]2(CO)C(=O)[C@]3(CO3)[C@@H]1[C@H]1[C@]2(C)C=C(CO)C(=O)[C@]12CO2 | -0.614
25 | O=C(NCC(F)(F)F)[C@@H]1c2ccccc2C(=O)N(Cc2ccc(OC(F)(F)F)cc2)[C@H]1c1ccc(CO)cc1 | -0.177
26 | COC(=O)Cn1c(C(=O)N(C)C)cc2c1C[C@H]1CN(C(=O)c3ccccc3)[C@@](Cc3ccc(F)cc3)(C(=O)OC)[C@@H]21 | 0.743
27 | COc1ccc([Si](C)(C)[C@H]2[C@H](CC(=O)N(CCO)Cc3ccccc3)O[C@@]3(C(=O)N(Cc4cccc(N5CCOC5=O)c4)c4ccccc43)[C@@H]2C)cc1 | 1.28
28 | COCCCNC(=O)[C@]1(CCS(=O)(=O)c2ccccc2)N=C(c2ccc(OCCCO)cc2)O[C@@H]1c1ccccc1CN=[N+]=[N-] | 0.438
29 | [N-]=[N+]=Nc1ccccc1C[C@]1(C(N)=O)N=C(c2ccc(OCCCO)cc2)O[C@H]1c1ccccc1N=[N+]=[N-] | -0.193
30 | C#CCN([C@@H](Cc1ccc(O)cc1)C(=O)OC)[C@@H](/C=C/C1CC1)[C@H](O)Cc1ccccc1 | -0.672
31 | CN(C)c1ccc(C(O)C2C=CC3C(=O)N(c4ccccc4)C(=O)C3N2Nc2ccc([N+](=O)[O-])cc2)cc1 (stereo not given) | 0.617
32 | NCCCCCCNC(=O)[C@@H]1C[C@@H]2C(=O)N[C@@H](CCCCN)C(=O)N2[C@@H]1c1cccc(OCCO)c1 | -0.931
33 | CCOC(=O)C1=CC[C@@H](c2ccc(OCc3ccccc3)c(OC)c2)N(S(=O)(=O)c2ccc(C)cc2)[C@H]1c1ccc(SC)cc1 | 1.64

Row | Compound | z-score
34 | COC(=O)[C@@]1(Cc2ccccc2)[C@H]2c3cc(C(=O)N(C)C)n(Cc4c(CO)[nH]cc(C)c4=O)c3C[C@H]2CN1C(=O)c1ccccc1 | 0.507
35 | CN1C(=O)C2C=CC(C(O)COCc3ccccc3)N(N(c3ccccc3)c3ccccc3)C2C1=O (stereo not given) | 1.04
36 | CCC[C@@H]1C[C@@]1(CCC)[C@@H](NC(=O)OCc1ccccc1)c1ccc(-c2ccccc2)cc1 | 0.191
37 | COCCOC(=O)N1C(=O)[C@@]2(c3cc(C#CC4=CCCCC4)ccc31)[C@H](c1ccc(OCCO)cc1)N1[C@H](c3ccccc3)[C@H](c3ccccc3)OC(=O)[C@H]1[C@@H]2C(=O)NC[C@H](O)c1ccccc1 | 3.6
38 | C=C(CCCC)/C(=C/C[C@@H](OC(=O)c1ccncc1)c1ccccc1OCCO)c1cnc2ccccc2c1 | 1.07
39 | CC1CC/C=C\[C@H]2OC34C=CCN(C(C)C)C(=O)[C@H]3N(CCCCCCO)C(=O)[C@@H]4C2C(=O)O1 (stereo not given in full) | 0.345
40 | O=C1C2C=CC(C(O)c3ccc(Br)cc3)N(Nc3ccccc3F)C2C(=O)N1c1ccccc1 (stereo not given) | 0.629
41 | COC(=O)[C@@]1(Cc2ccc(OC)cc2)[C@H]2c3cc(C(=O)N4CCCC4)n(Cc4cccc5ccccc45)c3C[C@H]2CN1C(=O)c1ccccc1 | -0.362
42 | CCOC(=O)C1CCCCN1 (stereo not given) | 0.0619
43 | COc1ccc([Si](C)(C)[C@H]2[C@H](CCn3cc([C@H](O)c4ccccc4)nn3)O[C@@]3(C(=O)N(Cc4ccc(N5C(=O)c6cccc7cccc5c67)cc4)c4ccccc43)[C@@H]2C)cc1 | 1.03
44 | [N-]=[N+]=NCc1ccccc1C[C@@]1(C(=O)N2CCOCC2)N=C(c2ccc(OCCCO)cc2)O[C@@H]1c1ccccc1 | 0.593
45 | COC(=O)C(CC#Cc1ccc2c(c1)[C@]1(C(=O)N2)[C@H](C(=O)N2CCN(c3ncccn3)CC2)[C@H]2C(=O)O[C@H](c3ccccc3)[C@H](c3ccccc3)N2[C@@H]1c1ccc(OCCO)cc1)C(=O)OC | 3.59
46 | [N-]=[N+]=Nc1ccccc1[C@@H]1OC(c2ccc(OCCCO)cc2)=N[C@]1(Cc1ccccc1)C(=O)NCC(O)CO (stereo not given in full) | -0.291
47 | CCCC[C@@H]1C[C@H]1[C@@H](NC(=O)c1cccs1)c1ccc(C(F)(F)F)cc1 | 0.771
48 | COC(=O)[C@@]1(Cc2ccc(OC)cc2)[C@H]2c3cc(C(=O)N(C)C)n(CCO)c3C[C@H]2CN1C(=O)c1ccccc1 | 0.33
49 | CCOC(=O)C[C@H]1[C@H](OC(=O)Cc2ccc3c(c2)OCO3)[C@@H](NC(=O)CC(C)C)c2cc(OCCCO)ccc2N1C(=O)Cc1ccc(OC)cc1 | 0.101
50 | O=C1NC(=O)C2C1C=CC(C(O)c1ccco1)N2Nc1ccccn1 (stereo not given) | 0.956
